mIDH1 inhibitor: inhibitors of human mutant IDH1 R132H | Potency, µM (titrated, usually from 76.6 µM), for inactives: at the top dose activity change, negative = inhibition, actives largely listed as inhibitors | 390,000 tested, 0.093% active | IDH1-R132H enzyme, NADPH consumption, diaphorase/resazurin fluorescence; further: potency means the concentration at half of the fitted maximal effect; on the % scale 0 is the no-effect control and ±100 the full control effect; nearly all actives have a fitted effect of over 65% in size
Target sequence (O75874 whole entry R132H, stated change not applied): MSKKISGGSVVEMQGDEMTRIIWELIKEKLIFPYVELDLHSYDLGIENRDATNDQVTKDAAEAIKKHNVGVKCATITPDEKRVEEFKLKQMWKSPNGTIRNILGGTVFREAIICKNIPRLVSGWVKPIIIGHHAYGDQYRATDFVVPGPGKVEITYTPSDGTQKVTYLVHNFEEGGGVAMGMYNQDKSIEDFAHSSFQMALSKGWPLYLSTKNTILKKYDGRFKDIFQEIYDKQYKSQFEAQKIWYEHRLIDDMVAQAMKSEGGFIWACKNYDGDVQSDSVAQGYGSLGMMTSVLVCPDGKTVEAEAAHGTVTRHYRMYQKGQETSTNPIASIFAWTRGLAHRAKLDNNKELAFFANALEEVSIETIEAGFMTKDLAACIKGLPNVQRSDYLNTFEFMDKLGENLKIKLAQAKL
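IDH1-R132H (0.5 ug/mL) preincubated 30 min with compound, then NADPH (0.016 mM) and alpha-KG (2 mM) added; 80 min at RT, pH 7.5. Remaining NADPH coupled via diaphorase/resazurin to fluorescence (540/590 nm); concentration-response curves normalized to no-enzyme control.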
Nrf2 block: blocks Nrf2 signaling. A549 ARE-Fluc reporter, luciferase luminescence, 18-24 h. Potency, µM (titrated, usually from 46 µM), without a hit: at the top dose activity change, negative = inhibition, most hits filed as inhibitors. 360,000 tested, 2.1% active; further: potency means the concentration at half of the fitted maximal effect; on the % scale 0 is the no-effect control and ±100 the full control effect; nearly all actives have a fitted effect of over 60% in size
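Two sequential reads on A549 ARE_Fluc cells exposed to compound for 18-24 h: a CellTiter-Fluor fluorescence read for viability, then a luciferase luminescence read for Nrf2/ARE activity.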
Mito fusion act: inhibitors of mitochondrial division or activators of mitochondrial fusion | Potency, µM (titrated, usually from 46.1 µM), for the others: top-dose growth rescue (activation), hits mostly activators | S. cerevisiae fusion-defective mutant growth rescue, CellTiterGlo 48 h | 320,000 tested, 0.23% active; further: potency means the concentration at half of the fitted maximal effect; % of control where 0% means no effect; nearly all actives have a fitted effect of over 45% in size
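Yeast fusion mutant, YPEG (non-fermentable carbon), compound, 48 h at 37C non-permissive; CellTiterGlo added, 10 min RT, luminescence read. Rescued growth = division inhibition.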
TrxR1 substrate: rat thioredoxin reductase 1 substrate activity | purified TrxR1 substrate turnover, NADPH consumption readout | Potency, µM (highest dose often 114 µM), for the others: at the top dose activity change, negative = substrate turnover | 390,000 tested, 0.01% active; further: potency means the concentration at half of the fitted maximal effect; on the % scale 0 is the no-effect control and ±100 the full control effect; nearly all actives have a fitted effect of over 50% in size
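Rat TrxR1, dispensed at 90 nM, was prereduced with 400 uM NADPH (final) for 5 min at ~22 deg C, then incubated with compound 15 min before 400 uM selenite. A first-read NADPH fluorescence drop versus no-compound background flagged substrates.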
TrxR1 inh-1: blocks rat thioredoxin reductase 1; O89049; recombinant rTrxR1, NADPH fluorescence consumption, selenite substrate; Potency, µM (series often up to 114 µM), inactives show at the top dose activity change, negative = inhibition, most hits filed as inhibitors; 390,000 tested, 1% active; further: potency means the concentration at half of the fitted maximal effect; on the % scale 0 is the no-effect control and ±100 the full control effect; nearly all actives have a fitted effect of over 65% in size
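Rat TrxR1 (90 nM in the dispensed reagent) was pre-reduced with 400 uM NADPH for 5 min at room temperature, then incubated with compound for 15 min. After 400 uM selenite was added, NADPH fluorescence (Ex 340/Em 450 nm) was followed for 8 min.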
A549 tox-1: counter-screen for Nrf2 inhibitors: cytotoxicity in A549 cells. Potency, µM (series often up to 46 µM), for the others: at the highest dose activity change, negative = cytotoxicity, usual class: inhibitors. AID 504648. A549 ARE-Fluc cells, CellTiter-Fluor viability, 18-24 h. 390,000 tested, 0.16% active; further: potency means the concentration at half of the fitted maximal effect; on the % scale 0 is the no-effect control and ±100 the full control effect
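A549 ARE-Fluc cells in 5% FBS OPTI-MEM, 5000 cells/well, rested 2 h then exposed to compounds in concentration-response for 18-24 h at 37 °C. Viability by CellTiter-Fluor fluorescence (Ex 405/Em 525) after 30 min; luciferase luminescence (BugLite, 15 min, RT) read afterwards.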
FLuc enzyme inh: firefly luciferase inhibition, Nrf2 hit validation; shares compounds with Nrf2 block; purified firefly luciferase, luminescence inhibition; Potency, µM (top dose mostly 57.5 µM), inactives show at the top dose activity change, negative = inhibition, most hits filed as inhibitors; 1,400 tested, 4% active; further: potency means the concentration at half of the fitted maximal effect; on the % scale 0 is the no-effect control and ±100 the full control effect; nearly all actives have a fitted effect of over 65% in size
A549 tox-2: toxic to A549 ARE-Fluc cells in Nrf2 counterscreen; shares compounds with Nrf2 block; A549 ARE-Fluc cells, cytotoxicity counterscreen; Potency, µM (series often up to 46.1 µM), for the others: at the highest dose activity change, negative = cytotoxicity, most hits filed as inhibitors; 1,400 tested, 2% active;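 further: potency means the concentration at half of the fitted maximal effect; cells exposed to compounds for 18 to 24 hours; on the % scale 0 is the no-effect control and ±100 the full control effect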
ARE-Fluc inh: confirmation of Nrf2 inhibitors in A549 ARE reporter cells; A549 ARE-firefly luciferase reporter, luminescence; AID 720524; shares compounds with Nrf2 block; 1,400 tested, 74% active; Potency, µM (highest dose often 46.1 µM), for inactives: top-dose activity change, negative = inhibition, hits mostly inhibitors; further: potency means the concentration at half of the fitted maximal effect; on the % scale 0 is the no-effect control and ±100 the full control effect; nearly all actives have a fitted effect of over 65% in size
GR counterassay: glutathione reductase inhibition, TrxR1 selectivity check. shares compounds with TrxR1 inh-1. purified GR, DTNB reduction absorbance 405 nm kinetic. activity change, negative = inhibition, % at 57.1 µM. 55 tested, under 10 active. AID 652020
TrxR1 inh-2: rat TrxR1 inhibition, primary screen retest; recombinant TrxR1, NADPH fluorescence consumption, selenite substrate; 55 tested, 50% active; shares compounds with TrxR1 inh-1; Potency, µM, most hits filed as inhibitors
TrxR1 insulin: TrxR1 inhibition in insulin mechanism assay | Potency, µM | shares compounds with TrxR1 inh-1 | TrxR1 Trx-coupled insulin reduction, NADPH absorbance 340 nm | AID 652037 | 55 tested, 20% active;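 active means compounds with a measured potency under 100 micromolar; inconclusive means filed, but no rule given; inactive means potency at or above that, or unmeasurable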
TrxR1 inh-3: blocks rat TrxR1 reduction of DTNB; 55 tested, 90% active; Potency, µM; shares compounds with TrxR1 inh-1; purified TrxR1, DTNB reduction, A412;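 active means a half-inhibiting concentration could be measured and was below 100 µM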
Resorufin autofl: interferes with resorufin fluorescence in IDH1 counter-screen; shares compounds with mIDH1 inhibitor; Resorufin detection reagent fluorescence interference, cell-free; inhibition of signal, % at 51.2 µM; 750 tested, under 10 active;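 further: 0% = wells with normal resorufin and full inhibition = wells lacking resorufin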
WT IDH1 inh: selectivity of mutant IDH1 inhibitors: human wild-type IDH1; shares compounds with mIDH1 inhibitor; WT IDH1 enzyme, NADPH diaphorase/resazurin fluorescence; Potency, µM (doses to about 115 µM), for inactives: at the highest dose activity change, negative = inhibition, actives largely listed as inhibitors; 750 tested, 9% active; AID 623995;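 further: potency means the concentration at half of the fitted maximal effect; 0% = full WT IDH1 enzyme control and full inhibition = no enzyme wells; nearly all actives have a fitted effect of over 55% in size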
Target sequence (O75874 whole entry, looked up): as the sequence (O75874 whole entry R132H, stated change not applied) above, with H132R counted along it
mIDH1 confirm: inhibits human mutant IDH1 enzyme in cherrypick confirmation | shares compounds with mIDH1 inhibitor | IDH1 R132H enzyme, NADPH diaphorase/resazurin fluorescence | Potency, µM (highest dose often 76.6 µM), inactives show at the top dose activity change, negative = inhibition, hits mostly inhibitors | 750 tested, 83% active; further: potency means the concentration at half of the fitted maximal effect; nearly all actives have a fitted effect of over 50% in size
Numbers without * were called inactive; i = inactive; ? = inconclusive; / = no result shown; [ ] = remark or other dose. Most compounds without a hit are left out; they make up all but 3.1% or so of the library. Unless noted, the call rests on the fitted dose curve; in most records, active means well fitted curve in the direction sought with a large enough effect; inconclusive means small, poorly fitted or top-dose-only effect, or another doubt; inactive means no such curve, though single readings can be large; an effect the other way counts as inactive or inconclusive.

SMILES	mIDH1 inhibitor	Nrf2 block	Mito fusion act	TrxR1 substrate	TrxR1 inh-1	A549 tox-1	FLuc enzyme inh	A549 tox-2	ARE-Fluc inh	others
CCN(CC)S(=O)(=O)c1cc(NC(=O)CNc2cccc(S(=O)(=O)N3CCOCC3)c2)ccc1C	?	0.581µM*	-2.7%	-3.5%	-5.6%	-20.2%	0.4%	-16.3%	3.66µM*	Resorufin autofl=1.4;WT IDH1 inh=-1.8%;mIDH1 confirm=28.2µM*
CC(C)(C)CC(C)(C)N=C1Nc2ccc(Cl)cc2N[C@]12C[C@H]1CCCC(=O)N3CC[C@@H](C2)[C@@H]13	/	/	/	-2.8%	-7.5%	/	/	/	/
Cc1ccccc1N=Nc1c(O)[nH]c2ccccc12	6.9%	20.6%	/	10.0%[57.1 µM]	?	1.0%	/	/	/
Oc1cc2c(cc1CN1CCN(c3ncccn3)CC1)OCO2	12.8%	3.8%	1.6%	0.2%	25.1µM*	-2.1%	/	/	/	GR counterassay=-15.9;TrxR1 inh-2=?;TrxR1 insulin=i;TrxR1 inh-3=i
Cc1ccc(-c2nc(C)sc2CC(=O)NCc2ccco2)cc1	1.9%	5.3%	-4.5%	9.9%	50.1µM*	?	/	/	/	GR counterassay=-8.5;TrxR1 inh-2=5.32*;TrxR1 insulin=i;TrxR1 inh-3=10.5µM*
COc1ccc(/C(C)=N/OCC(=O)N=Nc2c(O)[nH]c3ccccc23)cc1	15.8%	?	0.1%	2.7%[57.1 µM]	9.6%[57.1 µM]	?	/	/	/
Cc1c(CCC(C)C)c(-n2ccnc2C)n2c(nc3ccccc32)c1C#N	?	-12.6%	6.5%	17.2%	15.7%	-16.5%	/	/	/	Resorufin autofl=-3.9;WT IDH1 inh=10.4%;mIDH1 confirm=?
COc1ccc(NC(=O)Cn2c(=O)n(Cc3ccco3)c(=O)c3sc4ccccc4c32)cc1Cl	6.9%	1.8%	/	-6.1%	-13.7%	-0.8%	/	/	/
CCOc1cccc(C(=O)NC(=S)Nc2ccccc2)c1	3.7%	?	1.5%	-14.9%	31.6µM*	17.6%	/	/	/	GR counterassay=-2.9;TrxR1 inh-2=6.7*;TrxR1 insulin=i;TrxR1 inh-3=74µM*
N#C/C(=N/Nc1ccc(OC(F)(F)F)cc1)C(N)=S	-10.8%	?	-3.3%	-10.9%	-13.0%	?	/	/	/
CC(=O)N(C)c1ccc(OCC(O)Cn2c(C)nc3ccccc32)cc1 (stereo not drawn)	0.1%	9.2µM*	2.7%	6.9%	14.8%[57.1 µM]	-17.9%	1.0%	7.4%	?
O=C(Nc1ccc2oc(-c3cccnc3)nc2c1)c1ccc(-c2cccc(OC(F)(F)F)c2)o1	-20.7%	1.46µM*	/	15.2%	?	-2.8%	-23.9%	-8.8%	1.84µM*
COC(=O)c1cccc(-n2c(CCC(=O)O)ccc2-c2ccc(OC)cc2)c1	-13.9%	3.2%	/	8.0%	?	-8.9%	/	/	/
Cc1cc(C)c(C(N)=O)c(SCC(=O)c2cc(C)n(-c3cc(C)on3)c2C)n1	-16.1%	2.31µM*	/	4.0%	0.8%	-11.7%	-1.1%	-7.8%	?
Oc1ccccc1C1C=C(c2ccc3c(c2)OCO3)NC(c2cccc(Br)c2)N1 (stereo not drawn)	/	18.3%	/	0.1%	-4.5%	1.8%	/	/	/

Screens (PubChem BioAssay)
